Test results: ChEMBL document CHEMBL3988442, “University of Dundee, Small-Polar-MMV Screening Library” (2021)
For some of these results: Potency and affinity values are given separately.

Legend:
Set-up in all cases: scale not given: direction of the effect not stated beside the values
[1] = molecular target: Protein translocase subunit SecA (Escherichia coli (strain K12)) (UniProt P10408); assay: Assay to Identify E. coli SecA ATPase Inhibitors; format: functional; settings: 30 µM
[2] = molecular target: T1, Ubiquitin-activating enzyme e1, putative (Leishmania donovani (strain BPK282A1)) (UniProt E9BSI1); assay: Leishmania donovani Ubiquitin Activating Enzyme (LdE1); format: functional; settings: 30 µM
T1 sequence (whole entry): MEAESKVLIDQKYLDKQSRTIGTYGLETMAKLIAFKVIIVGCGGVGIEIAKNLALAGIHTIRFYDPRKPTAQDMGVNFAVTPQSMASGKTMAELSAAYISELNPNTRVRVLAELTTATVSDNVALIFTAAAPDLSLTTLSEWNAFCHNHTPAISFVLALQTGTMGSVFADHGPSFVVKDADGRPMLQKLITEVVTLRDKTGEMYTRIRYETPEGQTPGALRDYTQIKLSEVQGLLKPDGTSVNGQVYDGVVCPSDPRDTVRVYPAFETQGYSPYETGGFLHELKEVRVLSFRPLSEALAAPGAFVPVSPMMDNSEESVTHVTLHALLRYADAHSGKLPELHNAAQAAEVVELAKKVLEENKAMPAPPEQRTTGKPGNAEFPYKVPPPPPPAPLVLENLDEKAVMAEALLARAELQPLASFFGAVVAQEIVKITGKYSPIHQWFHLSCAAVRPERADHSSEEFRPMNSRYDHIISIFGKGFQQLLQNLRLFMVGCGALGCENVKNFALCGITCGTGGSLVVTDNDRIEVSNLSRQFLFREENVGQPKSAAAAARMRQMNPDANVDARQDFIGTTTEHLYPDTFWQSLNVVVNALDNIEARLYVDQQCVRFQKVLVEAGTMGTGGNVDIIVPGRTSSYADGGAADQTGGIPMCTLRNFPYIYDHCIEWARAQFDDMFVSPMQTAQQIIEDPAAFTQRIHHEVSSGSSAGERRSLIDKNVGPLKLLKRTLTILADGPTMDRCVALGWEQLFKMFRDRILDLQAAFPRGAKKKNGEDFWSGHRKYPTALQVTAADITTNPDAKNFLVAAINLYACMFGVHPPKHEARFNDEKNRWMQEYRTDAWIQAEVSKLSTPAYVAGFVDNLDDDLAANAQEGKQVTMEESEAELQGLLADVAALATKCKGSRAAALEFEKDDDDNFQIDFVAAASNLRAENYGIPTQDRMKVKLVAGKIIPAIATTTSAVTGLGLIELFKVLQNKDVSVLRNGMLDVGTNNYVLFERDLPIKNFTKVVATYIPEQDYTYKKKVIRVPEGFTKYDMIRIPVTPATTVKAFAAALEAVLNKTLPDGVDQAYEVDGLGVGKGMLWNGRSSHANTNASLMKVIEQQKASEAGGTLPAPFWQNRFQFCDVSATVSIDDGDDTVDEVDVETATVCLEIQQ

[3] = molecular target: AMP-activated protein kinase, AMPK (Homo sapiens) (UniProt P54646+O43741+P54619+Q9UGJ0+Q9Y478+Q13131+Q9UGI9); assay: AMP-dependent Kinase enzyme assay. An in vitro enzyme assay that detects ADP turnover that is directly proportional to AMPK activity. This uses naive AMPK that is activated during the assay with MK-8722; format: functional; settings: 30 µM
[4] = molecular target: Sialic acid-binding Ig-like lectin 9 (Homo sapiens) (UniProt Q9Y336); assay: Hs-Siglec9 ALPHAscreen SOP 20170721; settings: 10 µM
Chain of Sialic acid-binding Ig-like lectin 9 (Homo sapiens) (Q9Y336 whole entry): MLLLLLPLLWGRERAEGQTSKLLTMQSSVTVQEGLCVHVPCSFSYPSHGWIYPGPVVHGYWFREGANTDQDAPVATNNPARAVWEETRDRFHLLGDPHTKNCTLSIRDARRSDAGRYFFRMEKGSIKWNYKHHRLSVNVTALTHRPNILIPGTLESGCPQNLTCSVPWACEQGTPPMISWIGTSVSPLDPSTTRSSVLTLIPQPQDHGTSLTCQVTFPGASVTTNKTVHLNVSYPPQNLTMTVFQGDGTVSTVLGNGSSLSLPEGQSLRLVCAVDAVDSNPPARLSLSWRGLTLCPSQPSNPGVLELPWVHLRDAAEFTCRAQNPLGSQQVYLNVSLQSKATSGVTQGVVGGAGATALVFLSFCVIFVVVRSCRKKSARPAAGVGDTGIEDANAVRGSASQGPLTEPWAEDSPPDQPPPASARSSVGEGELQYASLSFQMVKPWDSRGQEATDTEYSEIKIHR

Trypanosoma cruzi = assay: Trypanosoma cruzi phosphomannomutase and mannose-1-phosphate guanylyltransferase assay; format: functional; settings: 10 µM
[5] = molecular target: T2, Arginase-2, mitochondrial (Homo sapiens) (UniProt P78540); assay: in vitro enzyme assay to detect the production of urea directly proportional to the activity of Arginase II; format: functional; settings: 33.3 µM; further: in the data most compounds retested in dose-response had high values
T2 sequence (whole entry): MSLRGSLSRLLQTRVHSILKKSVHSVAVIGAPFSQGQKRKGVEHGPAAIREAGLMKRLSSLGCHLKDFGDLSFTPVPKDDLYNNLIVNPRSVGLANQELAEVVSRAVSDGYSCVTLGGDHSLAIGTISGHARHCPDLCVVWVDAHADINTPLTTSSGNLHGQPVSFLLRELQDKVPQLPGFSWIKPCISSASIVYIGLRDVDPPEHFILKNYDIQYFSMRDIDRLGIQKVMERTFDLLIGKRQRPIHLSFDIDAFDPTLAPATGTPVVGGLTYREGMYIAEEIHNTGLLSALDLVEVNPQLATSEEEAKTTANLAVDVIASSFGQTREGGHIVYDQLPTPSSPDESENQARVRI

[6] = molecular target: T3, Proteasome subunit beta (Trypanosoma cruzi) (UniProt O96673); assay: Trypanosoma cruzi proteasome chymotrypsin-like activity (TcProtChymo) assay.; further: in the data most compounds retested in dose-response had high values; format: functional; settings: 9.37 µM
T3 sequence (whole entry): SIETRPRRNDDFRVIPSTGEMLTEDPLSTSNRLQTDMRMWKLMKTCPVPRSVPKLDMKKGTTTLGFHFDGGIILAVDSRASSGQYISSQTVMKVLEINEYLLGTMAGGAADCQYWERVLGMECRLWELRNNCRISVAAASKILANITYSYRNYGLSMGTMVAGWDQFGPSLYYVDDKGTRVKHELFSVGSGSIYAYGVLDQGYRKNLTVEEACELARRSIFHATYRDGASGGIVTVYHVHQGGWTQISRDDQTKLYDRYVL

Homo sapiens = species: Homo sapiens; assay: To identify inhibition of the IFN signalling (Jak-Stat) pathway via expression of an eGFP reporter gene under the control of an IFN-stimulated response element (ISRE) containing MxA promoter.; format: functional; settings: 30 µM
[7] = molecular target: T4, Tyrosyl-tRNA synthetase, putative (Trypanosoma cruzi (strain CL Brener)) (UniProt Q4DSP6); assay: Trypanosoma cruzi tyrosyl tRNA synthetase (TcYRS) _High Tyrosine SOP; format: functional; settings: 30 µM; further: in the data most compounds retested in dose-response had high values
T4 sequence (whole entry): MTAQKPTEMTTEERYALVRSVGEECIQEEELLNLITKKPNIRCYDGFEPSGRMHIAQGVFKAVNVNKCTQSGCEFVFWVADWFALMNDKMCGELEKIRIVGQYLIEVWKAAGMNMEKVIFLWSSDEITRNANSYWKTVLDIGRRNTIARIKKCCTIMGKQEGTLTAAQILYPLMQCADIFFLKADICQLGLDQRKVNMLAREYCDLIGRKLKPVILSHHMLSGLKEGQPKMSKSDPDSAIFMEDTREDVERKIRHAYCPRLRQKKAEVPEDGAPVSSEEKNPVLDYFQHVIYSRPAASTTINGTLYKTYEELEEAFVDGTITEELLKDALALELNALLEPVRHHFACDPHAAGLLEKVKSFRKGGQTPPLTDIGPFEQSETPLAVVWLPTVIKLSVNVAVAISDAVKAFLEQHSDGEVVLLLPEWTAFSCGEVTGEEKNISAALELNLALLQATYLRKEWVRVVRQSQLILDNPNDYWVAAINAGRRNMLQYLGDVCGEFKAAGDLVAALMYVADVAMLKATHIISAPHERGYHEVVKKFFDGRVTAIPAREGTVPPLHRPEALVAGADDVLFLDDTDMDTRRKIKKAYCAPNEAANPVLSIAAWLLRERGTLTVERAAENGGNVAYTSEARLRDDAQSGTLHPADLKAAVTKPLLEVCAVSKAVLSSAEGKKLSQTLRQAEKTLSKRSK

[8] = molecular target: T4, Tyrosyl-tRNA synthetase, putative (Trypanosoma cruzi (strain CL Brener)); assay: Trypanosoma cruzi tyrosyl tRNA synthetase (TcYRS) SOP; format: functional; settings: 30 µM
[9] = molecular target: Chromo domain-containing protein 1 (Saccharomyces cerevisiae (strain ATCC 204508 / S288c) (Baker's yeast)) (UniProt P32657); assay: ScCHD-1 Enzyme Inhibition Assay; format: functional; settings: 30 µM; further: in the data most compounds retested in dose-response had high values
Chain of Chromo domain-containing protein 1 (Saccharomyces cerevisiae (strain ATCC 204508 / S288c) (Baker's yeast)) (P32657 whole entry, the tested form may be a part): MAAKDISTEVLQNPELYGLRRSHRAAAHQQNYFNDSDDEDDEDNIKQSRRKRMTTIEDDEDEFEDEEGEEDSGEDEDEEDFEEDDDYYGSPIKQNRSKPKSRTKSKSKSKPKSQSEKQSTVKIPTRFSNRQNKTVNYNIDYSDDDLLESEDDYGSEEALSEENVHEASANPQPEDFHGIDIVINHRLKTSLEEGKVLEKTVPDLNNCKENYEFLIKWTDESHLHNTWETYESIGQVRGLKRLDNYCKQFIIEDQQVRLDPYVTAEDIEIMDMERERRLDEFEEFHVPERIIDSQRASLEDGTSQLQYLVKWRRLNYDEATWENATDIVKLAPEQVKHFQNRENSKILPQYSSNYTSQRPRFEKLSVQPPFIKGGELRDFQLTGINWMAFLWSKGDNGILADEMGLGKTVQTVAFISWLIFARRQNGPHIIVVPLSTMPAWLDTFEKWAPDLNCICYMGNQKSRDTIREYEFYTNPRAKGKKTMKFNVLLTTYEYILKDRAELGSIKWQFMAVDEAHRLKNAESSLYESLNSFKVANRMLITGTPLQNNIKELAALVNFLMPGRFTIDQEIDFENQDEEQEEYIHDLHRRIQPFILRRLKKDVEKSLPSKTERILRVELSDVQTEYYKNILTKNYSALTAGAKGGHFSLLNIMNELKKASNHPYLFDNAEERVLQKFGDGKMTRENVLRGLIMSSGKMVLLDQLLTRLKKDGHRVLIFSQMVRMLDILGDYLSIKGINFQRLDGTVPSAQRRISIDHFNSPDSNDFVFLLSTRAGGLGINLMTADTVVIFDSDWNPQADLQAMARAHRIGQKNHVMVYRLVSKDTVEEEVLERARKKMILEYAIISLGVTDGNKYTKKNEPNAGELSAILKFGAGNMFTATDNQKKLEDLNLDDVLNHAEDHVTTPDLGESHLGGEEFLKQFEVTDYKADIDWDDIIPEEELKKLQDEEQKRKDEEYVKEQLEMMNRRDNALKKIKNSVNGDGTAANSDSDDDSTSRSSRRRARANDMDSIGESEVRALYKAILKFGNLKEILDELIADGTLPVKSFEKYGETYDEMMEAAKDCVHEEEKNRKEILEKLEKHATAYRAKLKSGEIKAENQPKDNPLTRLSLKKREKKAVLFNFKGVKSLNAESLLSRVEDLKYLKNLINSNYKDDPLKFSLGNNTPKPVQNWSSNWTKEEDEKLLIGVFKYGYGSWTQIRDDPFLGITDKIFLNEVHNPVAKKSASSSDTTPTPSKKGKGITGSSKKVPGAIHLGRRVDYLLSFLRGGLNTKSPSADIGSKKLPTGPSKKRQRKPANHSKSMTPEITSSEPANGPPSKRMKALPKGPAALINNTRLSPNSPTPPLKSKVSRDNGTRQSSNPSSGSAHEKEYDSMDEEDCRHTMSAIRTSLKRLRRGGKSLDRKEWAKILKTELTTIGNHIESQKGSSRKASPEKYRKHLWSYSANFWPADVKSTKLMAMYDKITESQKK

Chain of Protein translocase subunit SecA (Escherichia coli (strain K12)) (P10408 whole entry): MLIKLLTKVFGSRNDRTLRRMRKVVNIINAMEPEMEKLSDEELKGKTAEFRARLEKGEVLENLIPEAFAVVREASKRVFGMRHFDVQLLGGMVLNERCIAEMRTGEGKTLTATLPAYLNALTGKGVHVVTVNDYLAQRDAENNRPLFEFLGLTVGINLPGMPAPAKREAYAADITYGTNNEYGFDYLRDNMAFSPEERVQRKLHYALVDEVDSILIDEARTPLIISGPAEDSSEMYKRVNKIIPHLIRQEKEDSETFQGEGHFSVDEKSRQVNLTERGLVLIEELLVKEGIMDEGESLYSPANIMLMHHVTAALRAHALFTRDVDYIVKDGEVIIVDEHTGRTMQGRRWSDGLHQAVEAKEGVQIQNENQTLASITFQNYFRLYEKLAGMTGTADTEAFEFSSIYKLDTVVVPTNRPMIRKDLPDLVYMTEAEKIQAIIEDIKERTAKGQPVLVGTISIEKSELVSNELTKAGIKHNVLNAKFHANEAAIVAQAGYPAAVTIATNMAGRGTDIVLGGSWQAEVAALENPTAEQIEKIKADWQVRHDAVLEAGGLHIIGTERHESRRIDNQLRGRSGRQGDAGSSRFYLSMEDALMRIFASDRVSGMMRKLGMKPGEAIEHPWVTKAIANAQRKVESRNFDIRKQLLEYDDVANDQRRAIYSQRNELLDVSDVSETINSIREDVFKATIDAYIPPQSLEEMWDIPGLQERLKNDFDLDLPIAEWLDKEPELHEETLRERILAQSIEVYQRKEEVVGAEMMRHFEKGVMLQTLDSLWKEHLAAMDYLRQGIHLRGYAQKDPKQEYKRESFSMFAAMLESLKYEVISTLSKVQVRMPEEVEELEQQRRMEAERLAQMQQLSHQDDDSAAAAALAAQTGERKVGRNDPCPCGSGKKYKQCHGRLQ

| Compound | Percent Effect [1] [%] | Percent Effect [2] [%] | Percent Effect [3] [%] | Percent Effect [4] [%] | Percent Effect (Trypanosoma cruzi) [%] | Percent Effect [5] [%] | Percent Effect [6] [%] | Percent Effect (Homo sapiens) [%] | Percent Effect [7] [%] | Percent Effect [8] [%] | Percent Effect [9] [%] |
| --- | --- | --- | --- | --- | --- | --- | --- | --- | --- | --- | --- |
| CC(C)CN1CCC(C(=O)Nc2cc(C(F)(F)F)c[nH]c2=O)CC1 | -7.9 | 10.4 | 4.55 | 14.9 | 6.37 | -2.13 | 1.18 | -6.76 | 5.83 | 21.9 | -10.2 |
| CC(=O)NCc1ccc(C(=O)N2CCCC2c2cnn(C)c2)o1 (stereo unspecified) | -4.23 | -2.63 | -0.621 | 3.5 | -0.467 | 3.24 | 6.51 | -0.0723 | -0.493 | -1.24 | 2.06 |
| Cc1n[nH]c(C)c1C1CCCN1C(=O)NCC(=O)NC(C)(C)C (stereo unspecified) | -4.22 | 0 | 26.9 | 3.62 | -6.86 | 2.27 | 3.9 | 0.328 | 1.07 | 2.5 | -0.359 |
| O=C(N1CCOCC1)[C@@]12CCO[C@@H]1CCN(CCN1CCCCC1)C2 | -0.594 | 14.7 | -0.279 | -2.46 | 1.18 | -4.05 | 20.9 | -2.62 | -6.35 | 15.4 | -11.6 |
| COCCCNC(=O)NCc1ccc(C)cc1 | -4.5 | 6.33 | -3.62 | -1.57 | -0.308 | -4.52 | 13.2 | 1.42 | 5.21 | 17.7 | -28.6 |
| Cc1n[nH]c(C)c1NC(=O)CN1CCc2c(nc(C3CC3)n2C)C1 | -1.39 | 20.8 | -6.42 | -4.94 | -9.36 | 0 | 10.6 | 37.3 | 3.88 | 2.44 | -7.54 |
| Cc1nn(C)c(C)c1C1CCCN1Cc1noc(C2CC2)n1 (stereo unspecified) | 2 | 15.8 | -5.38 | -11.5 | -8.87 | 3.96 | 15.5 | 8.86 | 8.37 | 6.17 | -6.57 |
| CNCC(=O)N1CCCC(c2nccnc2Oc2cccc(F)c2)C1 (stereo unspecified) | -7.42 | 10.7 | 10 | -1.6 | -3.74 | -3.03 | 9.25 | 11.8 | 3.19 | 3.85 | -4.73 |
| COCCNC(=O)C1(c2ccccc2C)CCOCC1 | -6.97 | 2.7 | -2.99 | -1.02 | -5 | 4.81 | 0.18 | 13.2 | 0.493 | -6.17 | -1.03 |
| CN1CC(=O)N(c2cccnc2)CC12CCN(C(=O)C1CCCCC1)C2 (stereo unspecified) | 0.868 | 10.7 | 6.75 | 12.8 | -1.74 | -72.9 | 12.3 | 24 | 3.12 | 2.5 | -2.49 |
| Cc1nn(C)c(Cl)c1C1CCCN1CCc1ccccn1 (stereo unspecified) | 3.64 | -3.8 | 12.3 | 1.51 | -1.74 | 7.53 | 5.83 | 4.77 | -1.04 | 2.53 | -11.7 |
